Results: PubChem BioAssay
The source made the active and inactive calls. Unless noted, no rule for the calls is given here.

How the values were obtained:
[1] = resazurin metabolic signal in HepG2 cells – cell-based, resazurin fluorescence, 24 h, PK04 Diversity Set, profiling panel (AID 1172); settings: HepG2 viability, higher = more signal
[2] = budding yeast growth changes without added modifier – OD600, strain BY4716, 24 h, basal condition, primary screen (AID 1173); settings: S. cerevisiae BY4716 growth, OD600, 24 h; higher = more signal, called active from +8 up or from −8 down
[3] = viability profiling in MM1S myeloma cells – cell-based, resazurin fluorescence, basal, 24 h, PK04 Diversity Set, profiling panel (AID 1174); settings: higher = more signal, called active from +8 up or from −8 down;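 also: MM1S multiple myeloma cell line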
[4] = target: Dihydroorotate dehydrogenase (quinone), mitochondrial (Plasmodium falciparum (isolate 3D7)) (UniProt Q08210); test: inhibition of P. falciparum DHODH – biochemical, C-terminal His tag, absorbance 600 nm, primary screen (AID 1175); settings: PfDHODH enzyme, DCIP absorbance 600 nm; higher = more signal, called active from +8 up or from −8 down;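 also: recombinant parasite enzyme with a five histidine tag at its C terminus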
Sequence of Dihydroorotate dehydrogenase (quinone), mitochondrial (Plasmodium falciparum (isolate 3D7)) (Q08210 whole entry, looked up): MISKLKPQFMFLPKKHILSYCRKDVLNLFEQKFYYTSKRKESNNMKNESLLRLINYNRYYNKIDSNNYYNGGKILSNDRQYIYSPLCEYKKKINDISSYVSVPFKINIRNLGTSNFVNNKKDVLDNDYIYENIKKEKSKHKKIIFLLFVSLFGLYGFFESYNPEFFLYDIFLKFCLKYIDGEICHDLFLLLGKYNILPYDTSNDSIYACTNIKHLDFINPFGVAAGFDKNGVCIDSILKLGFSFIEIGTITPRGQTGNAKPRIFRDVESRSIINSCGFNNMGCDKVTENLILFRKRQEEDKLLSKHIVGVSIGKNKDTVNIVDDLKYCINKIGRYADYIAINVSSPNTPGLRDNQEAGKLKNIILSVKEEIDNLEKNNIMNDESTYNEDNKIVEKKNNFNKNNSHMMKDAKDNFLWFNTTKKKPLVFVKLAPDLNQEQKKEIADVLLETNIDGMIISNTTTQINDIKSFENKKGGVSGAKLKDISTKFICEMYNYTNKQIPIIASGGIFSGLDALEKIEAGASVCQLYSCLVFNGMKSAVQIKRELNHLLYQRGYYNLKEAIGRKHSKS

[5] = inhibition of PAO1 biofilm formation – strain PAO1, LB-PBS medium, absorbance 600 nm, primary screen (AID 1176); settings: P. aeruginosa PAO1 growth/biofilm, A600, 12 h; higher = more signal
[6] = growth modulation of vineyard yeast isolate – strain RM11-1a, OD600, basal, 24 h, primary screen (AID 1177);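 also: cultures grown under basal conditions with no added stressor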; settings: S. cerevisiae RM11-1a growth, OD600, 24 h; higher = more signal, called active from +8 up or from −8 down
[7] = growth of efflux-deficient E. coli DRC39 – strain DRC39, OD650, 24 h, E. coli filamentation inducers, primary screen (AID 1178);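 also: growth measured as culture turbidity by optical density at 650 nm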; settings: E. coli DRC39 acrAB, higher = more signal, called active from +8 up or from −8 down
[8] = growth of efflux-deficient E. coli DRC39 – strain DRC39, OD650, 48 h, E. coli filamentation inducers, primary screen (AID 1179);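 also: screen aims at cell division blockers that make cells filament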; settings: E. coli DRC39 delta-acrAB growth, higher = more signal, called active from +8 up or from −8 down
[9] = viability profiling in RPMI8226 myeloma cells – cell-based, resazurin fluorescence, basal, 24 h, PK04 Diversity Set, profiling panel (AID 1180); settings: higher = more signal;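 also: RPMI8826 multiple myeloma cell line at 5000 cells per well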
[10] = target: E3 ubiquitin-protein ligase XIAP (Homo sapiens) (UniProt P98170); test: small molecules binding XIAP protein – biophysical, small-molecule microarray, fluorescence 635 nm, primary screen (AID 1181); settings: higher = more signal;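 also: score merges 667 nm emission and signal to noise over triplicate slides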
Sequence of E3 ubiquitin-protein ligase XIAP (Homo sapiens) (P98170 whole entry, looked up, the tested form may be a part): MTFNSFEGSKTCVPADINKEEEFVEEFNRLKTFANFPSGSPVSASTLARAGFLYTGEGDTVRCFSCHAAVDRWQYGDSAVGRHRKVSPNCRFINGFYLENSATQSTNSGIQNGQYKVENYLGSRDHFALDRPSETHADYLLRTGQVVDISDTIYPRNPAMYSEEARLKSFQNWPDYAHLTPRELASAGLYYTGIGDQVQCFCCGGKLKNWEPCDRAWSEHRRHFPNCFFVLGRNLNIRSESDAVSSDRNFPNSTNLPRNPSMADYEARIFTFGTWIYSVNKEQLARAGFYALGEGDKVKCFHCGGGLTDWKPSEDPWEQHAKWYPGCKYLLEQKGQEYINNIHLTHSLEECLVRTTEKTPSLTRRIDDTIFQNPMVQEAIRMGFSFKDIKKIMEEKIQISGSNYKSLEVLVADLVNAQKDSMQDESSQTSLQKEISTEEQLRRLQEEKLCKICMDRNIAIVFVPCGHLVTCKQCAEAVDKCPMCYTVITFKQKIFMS

[11] = test system: XIP peptide (Xip251-270) binding; test: XIP fragment 251-270 binding compounds – biochemical, small-molecule microarray, fluorescence 635/667 nm, 0.1 µg/mL protein, primary screen (AID 1182); settings: fluorescent protein binding, 635 nm, higher = more signal, called active from +8 up or from −8 down
[12] = test system: XIP peptide (Xip251-270); test: compounds binding XIP fragment 251-270 – biochemical, small-molecule microarray, fluorescence 635/667 nm, 0.5 µg/mL protein, primary screen (AID 1183); settings: fluorescence 635 nm, higher = more signal
[13] = blood-stage malaria parasite viability loss – strain 3D7, DAPI fluorescence, 100 nL, primary screen (AID 1184);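 also: parasites grown inside human red blood cells in medium with human serum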; settings: P. falciparum 3D7 growth, 3 d, higher = more signal
[14] = target: Homeobox protein Hox-A13 (Mus musculus) (UniProt Q62424); test: disruptors of Hoxa13 oligonucleotide interaction – biochemical, fluorescence polarization, labeled oligonucleotide, primary screen (AID 1185); settings: Hoxa13:DNA binding, 15 min, higher = more signal, called active from +8 up or from −8 down
Sequence of Homeobox protein Hox-A13 (Mus musculus) (Q62424 whole entry, looked up): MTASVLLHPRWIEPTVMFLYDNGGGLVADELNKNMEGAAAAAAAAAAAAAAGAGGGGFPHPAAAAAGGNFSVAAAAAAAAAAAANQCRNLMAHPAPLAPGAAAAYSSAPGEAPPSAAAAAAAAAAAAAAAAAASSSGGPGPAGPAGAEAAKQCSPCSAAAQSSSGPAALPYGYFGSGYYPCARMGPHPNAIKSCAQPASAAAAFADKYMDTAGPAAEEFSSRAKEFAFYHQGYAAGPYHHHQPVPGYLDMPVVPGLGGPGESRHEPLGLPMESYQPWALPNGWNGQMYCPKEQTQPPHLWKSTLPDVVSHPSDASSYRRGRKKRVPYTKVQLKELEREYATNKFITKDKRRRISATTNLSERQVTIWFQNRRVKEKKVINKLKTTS

[15] = blockers of DNA damage checkpoint Chk1 activation – imaging, HeLa, hydroxyurea, phospho-Chk1 antibody, percent positive cells, primary screen (AID 1186); settings: hydroxyurea-induced phospho-Chk1 immunofluorescence imaging, higher = more signal
[16] = blockers of DNA damage checkpoint Chk1 activation – imaging, HeLa, hydroxyurea, phospho-Chk1 nuclear intensity, primary screen (AID 1187); settings: hydroxyurea-induced phospho-Chk1 immunofluorescence imaging, higher = more signal

SMILES	z-score [1]	z-score [2]	z-score [3]	composite z-score [4]	z-score [5]	z-score [6]	z-score [7]	z-score [8]	z-score [9]	composite z-score [10]	composite z-score [11]	composite z-score [12]	z-score [13]	z-score [14]	z-score [15]	z-score [16]
CCCC[C@H]1OB(O)C[C@H]2C1=C(C)C[C@H]1C(=O)C=CC(=O)[C@H]12	-0.559	-17.6 (active)	-1 (inactive)	-2.54 (inactive)	0.318 (inactive)	0.128 (inactive)	-0.449 (inactive)	-0.316 (inactive)	-0.312	-0.188	0.656 (inactive)	0.229	-0.0202	-6.4 (inactive)	0.217 (inactive)	-0.0819 (inactive)
Cc1ccc(S[C@]2(C(=O)NCC(F)(F)F)CC(=O)N(C3CCCCC3)[C@@H]2c2ccc(CO)cc2)cc1	-0.473	-0.0396 (inactive)	0.273 (inactive)	-1.41 (inactive)	0.0309 (inactive)	0.309 (inactive)	0.457 (inactive)	1.01 (inactive)	0.149	-0.155	0.23 (inactive)	0.201	-0.703	-3.04 (inactive)	-0.418 (inactive)	-0.25 (inactive)
COCCOC(=O)N1C(=O)[C@@]2(c3cc(C#CC4(O)CCCCCC4)ccc31)[C@H](c1ccccc1OCCO)N1[C@H](c3ccccc3)[C@H](c3ccccc3)OC(=O)[C@H]1[C@@H]2C(=O)N1CCCCCCC1	-0.0209	2.15 (inactive)	-0.303 (inactive)	0.0767 (inactive)	2.05 (inactive)	2.76 (inactive)	-0.225 (inactive)	0.003 (inactive)	-0.444	0.0483	1.86 (inactive)	0.727	-1.93	3.98 (inactive)	-0.531 (inactive)	-0.561 (inactive)
CC(C)(C)N1CC=CC23O[C@@H]4/C=C\CCCOC(=O)C4[C@H]2C(=O)N(CCCCCCO)[C@@H]3C1=O (stereo not given in full)	0.232	-0.584 (inactive)	0.702 (inactive)	-1.58 (inactive)	1.2 (inactive)	-1.13 (inactive)	-0.11 (inactive)	0.602 (inactive)	1.06	-0.0795	0.956 (inactive)	0.346	-0.136	-4.63 (inactive)	0.114 (inactive)	1.32 (inactive)
CC(=O)n1cc(C(O)C2C=CC3C(=O)N(c4ccccc4)C(=O)C3N2Nc2ccccc2F)c2ccccc21 (stereo not given)	0.68	-1.34 (inactive)	-0.223 (inactive)	-0.349 (inactive)	1.54 (inactive)	-0.86 (inactive)	0.8 (inactive)	0.86 (inactive)	0.0072	0.439	0.0433 (inactive)	0.752	-0.153	-4.01 (inactive)	-0.0566 (inactive)	0.153 (inactive)
COc1ccc(CC[C@H](O)c2cccc(OCC(=O)OC(C)(C)C)c2)cc1	0.657	-4.45 (inactive)	-0.25 (inactive)	-1.82 (inactive)	0.475 (inactive)	0.69 (inactive)	0.791 (inactive)	0.573 (inactive)	-0.204	-0.121	0.809 (inactive)	0.662	-1.03	-5.52 (inactive)	-0.0884 (inactive)	0.27 (inactive)
COCCOC(=O)N1C(=O)[C@@]2(c3cc(C#Cc4ccc(OC)cc4)ccc31)[C@H](C(=O)N1CCCCCCC1)[C@H]1C(=O)O[C@H](c3ccccc3)[C@H](c3ccccc3)N1[C@@H]2c1ccccc1OCCO	-0.107	1.88 (inactive)	-0.0216 (inactive)	-0.267 (inactive)	2.36 (inactive)	3.2 (inactive)	-0.609 (inactive)	-0.399 (inactive)	-0.429	0.89	1.65 (inactive)	0.728	-2.15	4.81 (inactive)	-0.0224 (inactive)	0.504 (inactive)
COCCOC(=O)N1C(=O)[C@@]2(c3ccccc31)[C@H](c1ccc(OCCO)cc1)N1[C@H](c3ccccc3)[C@H](c3ccccc3)OC(=O)[C@H]1[C@@H]2C(=O)N1CCN(c2ncccn2)CC1	0.19	1.03 (inactive)	-0.268 (inactive)	-0.0117 (inactive)	1.89 (inactive)	2.29 (inactive)	-0.441 (inactive)	-0.849 (inactive)	0.603	0.0548	0.522 (inactive)	0.772	-2.33	-0.376 (inactive)	0.0223 (inactive)	0.242 (inactive)
CC(=O)NCCCC[C@@H]1NC(=O)[C@H]2C[C@@H](C(=O)NCCCCCC[N+](C)(C)C)[C@@H](c3ccc(O)cc3)N2C1=O	0.387	-0.0177 (inactive)	0.319 (inactive)	-1.03 (inactive)	0.519 (inactive)	-0.533 (inactive)	-0.04 (inactive)	-0.63 (inactive)	-0.0771	-0.0062	0.265 (inactive)	0.883	-0.0467	-2.81 (inactive)	-0.207 (inactive)	0.0348 (inactive)
CC(C)C[C@@H]1NC(=O)[C@@H]2C[C@H](C(=O)NCCCC[N+](C)(C)C)[C@H](c3ccc(O)cc3)N2C1=O	-0.965	0.166 (inactive)	-0.524 (inactive)	-31.3 (active)	0.876 (inactive)	0.0138 (inactive)	0.382 (inactive)	0.581 (inactive)	-0.866	-0.128	1.03 (inactive)	0.858	-0.174	-1.73 (inactive)	0.757 (inactive)	0.0766 (inactive)
